Inconclusive results are not listed. A call without a number means that no potency is given here. Values without a mark were called inactive. Activity calls are given as the source filed them. Calls come from the whole dose curve; as a rule, active = well fitted curve in the direction sought with a large enough effect; inconclusive = small, poorly fitted or top-dose-only effect, or another doubt; inactive = no such curve, though single readings can be large; an effect the other way counts as inactive or inconclusive.
Experiments:
[1] = biological target: Rap guanine nucleotide exchange factor 3 (Homo sapiens) (UniProt O95398); assay: Confirmatory qHTS for antagonist of cAMP-regulated guanine nucleotide exchange factor 3 (EPAC1) (AID 1645880); conditions: EPAC1 Rap1B-BODIPY-GDP exchange, fluorescence; activity, negative = inhibition: at 115 µM (top of the series); note: nearly all actives have a fitted effect of over 55% in size; note: potency is the fitted concentration of half-maximal effect
Chain of Rap guanine nucleotide exchange factor 3 (Homo sapiens) (O95398 whole entry, looked up): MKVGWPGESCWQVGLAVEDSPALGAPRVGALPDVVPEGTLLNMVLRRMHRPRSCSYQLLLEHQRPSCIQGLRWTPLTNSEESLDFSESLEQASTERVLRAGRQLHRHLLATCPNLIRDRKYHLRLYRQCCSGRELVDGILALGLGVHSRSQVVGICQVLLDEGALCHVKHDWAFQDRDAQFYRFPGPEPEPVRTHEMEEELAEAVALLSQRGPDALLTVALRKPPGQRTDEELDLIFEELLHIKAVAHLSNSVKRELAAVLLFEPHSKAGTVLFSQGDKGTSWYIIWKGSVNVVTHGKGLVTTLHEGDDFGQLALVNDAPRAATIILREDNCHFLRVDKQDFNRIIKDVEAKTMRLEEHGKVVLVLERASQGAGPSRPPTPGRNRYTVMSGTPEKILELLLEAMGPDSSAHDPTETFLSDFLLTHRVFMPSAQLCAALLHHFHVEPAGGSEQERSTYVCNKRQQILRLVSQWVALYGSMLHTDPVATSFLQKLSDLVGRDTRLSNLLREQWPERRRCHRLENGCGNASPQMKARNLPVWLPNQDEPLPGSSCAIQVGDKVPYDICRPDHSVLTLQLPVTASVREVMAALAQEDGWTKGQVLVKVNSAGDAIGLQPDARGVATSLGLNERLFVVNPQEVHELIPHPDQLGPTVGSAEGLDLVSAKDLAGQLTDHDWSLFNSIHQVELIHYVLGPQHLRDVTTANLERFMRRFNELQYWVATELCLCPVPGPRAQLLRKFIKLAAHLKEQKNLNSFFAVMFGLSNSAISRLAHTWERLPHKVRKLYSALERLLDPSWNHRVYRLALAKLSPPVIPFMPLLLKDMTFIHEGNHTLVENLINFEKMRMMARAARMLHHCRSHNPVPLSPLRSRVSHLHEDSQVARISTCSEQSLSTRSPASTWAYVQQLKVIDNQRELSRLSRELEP
In short: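 Released BODIPY-GDP fluoresces less than Rap1-bound BODIPY-GDP; the signal is followed at 480/540 nm at 5-min intervals over 30 min, after 5 min at room temperature. Reactions contain 100 nM EPAC1, 250 nM RAP1B-BODIPY-GDP and 50 uM GDP; results are normalized to ATA and DMSO.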

[2] = biological target: Rap guanine nucleotide exchange factor 3 (Homo sapiens) (UniProt O95398); assay: Confirmatory qHTS for agonist of cAMP-regulated guanine nucleotide exchange factor 3 (EPAC1) (AID 1645881); note: nearly all actives have a fitted effect of over 75% in size; note: potency is the fitted concentration of half-maximal effect;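 for activation: EPAC1 catalysed release of BODIPY-GDP from Rap1B seen as fluorescence loss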
[3] = biological target: Rap guanine nucleotide exchange factor 4 (Homo sapiens) (UniProt Q8WZA2); assay: Confirmatory qHTS for agonist of cAMP-regulated guanine nucleotide exchange factor 4 (EPAC2) (AID 1645884);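 note: nucleotide exchange releases bodipy-GDP from Rap1 and this lowers its fluorescence; nearly all actives have a fitted effect of over 65% in size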; note: potency is the fitted concentration of half-maximal effect
Chain of Rap guanine nucleotide exchange factor 4 (Homo sapiens) (Q8WZA2 whole entry, looked up): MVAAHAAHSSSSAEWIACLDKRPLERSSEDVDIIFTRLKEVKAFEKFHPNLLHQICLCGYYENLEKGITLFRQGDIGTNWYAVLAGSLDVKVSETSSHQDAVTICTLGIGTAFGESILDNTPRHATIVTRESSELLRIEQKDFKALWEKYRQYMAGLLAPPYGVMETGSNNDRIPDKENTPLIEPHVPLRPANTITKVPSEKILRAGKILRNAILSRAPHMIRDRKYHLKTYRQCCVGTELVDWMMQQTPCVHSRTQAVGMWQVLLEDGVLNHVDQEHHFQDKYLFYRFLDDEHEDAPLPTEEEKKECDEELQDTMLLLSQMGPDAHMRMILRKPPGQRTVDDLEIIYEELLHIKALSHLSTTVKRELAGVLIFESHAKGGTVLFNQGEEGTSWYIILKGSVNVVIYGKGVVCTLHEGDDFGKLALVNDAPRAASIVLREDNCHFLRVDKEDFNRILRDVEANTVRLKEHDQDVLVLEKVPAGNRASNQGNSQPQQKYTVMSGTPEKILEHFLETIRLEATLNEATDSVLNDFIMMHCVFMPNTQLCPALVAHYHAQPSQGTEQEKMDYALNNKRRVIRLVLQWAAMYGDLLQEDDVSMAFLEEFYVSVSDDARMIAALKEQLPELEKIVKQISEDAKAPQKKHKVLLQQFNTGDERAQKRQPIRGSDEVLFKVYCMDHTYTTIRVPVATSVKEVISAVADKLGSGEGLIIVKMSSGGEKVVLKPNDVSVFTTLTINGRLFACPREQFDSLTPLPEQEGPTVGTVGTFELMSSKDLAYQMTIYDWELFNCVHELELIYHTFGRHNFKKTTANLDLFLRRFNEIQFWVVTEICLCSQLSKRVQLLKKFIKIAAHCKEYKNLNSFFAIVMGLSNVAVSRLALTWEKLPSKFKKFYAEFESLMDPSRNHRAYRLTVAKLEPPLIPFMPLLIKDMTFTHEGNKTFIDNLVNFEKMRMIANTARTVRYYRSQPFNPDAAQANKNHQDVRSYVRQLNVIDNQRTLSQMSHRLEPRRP

[4] = biological target: Rap guanine nucleotide exchange factor 4 (Homo sapiens) (UniProt Q8WZA2); assay: Confirmatory qHTS for antagonist of cAMP-regulated guanine nucleotide exchange factor 4 (EPAC2) (AID 1645885); note: nearly all actives have a fitted effect of over 25% in size; note: potency is the fitted concentration of half-maximal effect
[5] = biological target: Rap guanine nucleotide exchange factor 3 (Homo sapiens) (UniProt O95398); assay: Counterscreen qHTS for antagonist of cAMP-regulated guanine nucleotide exchange factor 3 (EPAC1) (AID 1645888)
In short: (§1)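 Measured: fluorescence of BODIPY-GDP bound to Rap1B, which falls as exchange proceeds. Conditions include 50 uM competing GDP, 5 and 30 min reads, and a later cAMP challenge for antagonist detection.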

[6] = biological target: Rap guanine nucleotide exchange factor 3 (Homo sapiens) (UniProt O95398); assay: Counterscreen qHTS for agonist of cAMP-regulated guanine nucleotide exchange factor 3 (EPAC1) (AID 1645889); note: nearly all actives have a fitted effect of over 40% in size; note: potency is the fitted concentration of half-maximal effect
In short: as §1

SMILES	Potency [1]	Potency [2]	activation [3]	Potency [4]	activity change, negative = inhibition [5]	activation [6]	Potency [3]	Potency [5]	Potency [6]	outcome [4]
CC(C)(C)N(NC(=O)Nc1ccc(F)cc1)C(=O)c1ccccc1	inactive	inactive	0.121% [at 17.1 µM, percent relative to cAMP agonist control]	inactive	-14.2% [at 30.8 µM]	0.382% [at 30.8 µM]				
O=C(NN1C(=O)/C(=C\c2ccc(O)c([N+](=O)[O-])c2)SC1=S)c1ccccc1Cl	50.1 µM (active)	inactive	-1.95% [at 17.1 µM, percent relative to cAMP agonist control]	inactive	-8.56% [at 30.8 µM]	0.476% [at 30.8 µM]				
O=C(Nc1ccc(-c2nnc(-c3ccco3)o2)cc1)C(c1ccccc1)c1ccccc1	inactive	inactive		inactive			inactive	inactive	inactive	
CCCc1nc2ccc(C(=O)OC)cn2c1Cc1ccccc1	inactive	inactive		33.8 µM (active)			inactive	inactive	inactive	
CC(OC(=O)CC1CCCCC1)C(=O)Nc1ccc(S(N)(=O)=O)cc1 (stereo not drawn)	inactive	inactive	2.89% [at 17.1 µM, percent relative to cAMP agonist control]	inactive	-10.1% [at 30.8 µM]	15.8% [at 30.8 µM]				
CCOc1cnc(-c2c(-c3c(Cl)cccc3Cl)noc2C)o1	inactive	inactive	1.16% [at 17.1 µM, percent relative to cAMP agonist control]	inactive	-6.2% [at 30.8 µM]	12% [at 30.8 µM]				
CCN(CC)c1ccc2c(c1)OC(N)=C(C#N)C2c1cccnc1 (stereo not drawn)	inactive	89.1 µM (active)		75.7 µM (active)			100 µM (active)	inactive	35.5 µM (active)	
CCCCc1nc(SCCOC)c2c(=O)n(C)c(=O)n(C)c2n1	inactive	inactive	4.93% [at 17.1 µM, percent relative to cAMP agonist control]	inactive	-15.9% [at 30.8 µM]	-0.239% [at 30.8 µM]				
CC(OC(=O)/C(C#N)=C/c1ccc(N(C)C)cc1)C(=O)N(C)c1ccccc1 (stereo not drawn)	inactive	50.1 µM (active)	3.03% [at 17.1 µM, percent relative to cAMP agonist control]	inactive	-2.82% [at 30.8 µM]	20.3% [at 30.8 µM]				
O=C(O)C1CC(=O)N(c2ccc(OCc3c(F)cccc3Cl)cc2)C1 (stereo not drawn)	inactive	inactive		inactive			inactive	inactive	inactive	
Cc1ccn2c(=O)c(NC(=O)c3ccc(Br)o3)c(C)nc2c1	inactive	inactive	4.58% [at 17.1 µM, percent relative to cAMP agonist control]	inactive	-1.7% [at 30.8 µM]	-2.62% [at 30.8 µM]				
CCN(CC)c1ccc2cc(-c3nc(-c4cccs4)no3)c(=O)oc2c1	inactive	100 µM (active)		3.38 µM (active)			35.5 µM (active)	inactive	79.4 µM (active)	
Cc1cccc(S(=O)(=O)NC(=O)C2(C)CCN2C(=O)Cc2cc(F)ccc2F)c1 (stereo not drawn)	inactive	inactive	11.8% [at 17.1 µM, percent relative to cAMP agonist control]	inactive	9.86% [at 30.8 µM]	-2.2% [at 30.8 µM]				
CCCCn1c(N)c(N(CCOC)C(=O)c2cccc(S(=O)(=O)N(C)c3ccc(C)cc3)c2)c(=O)[nH]c1=O	inactive	inactive	-4.77% [at 17.1 µM, percent relative to cAMP agonist control]	inactive	3.57% [at 30.8 µM]	14.6% [at 30.8 µM]				
COC(=O)CN1C(=S)N(c2ccc(OC)cc2)C(=O)/C1=C/c1ccc(N2CCOCC2)cc1	inactive	100 µM (active)		75.7 µM (active)			100 µM (active)	inactive	28.2 µM (active)	
CCc1ccc(NC(=O)CSc2nc(-c3ccccc3)c(C#N)c(=O)[nH]2)cc1	75.7 µM (active)	inactive					inactive	inactive	inactive	inactive [at 12.7 µM]
COc1ccc(CNC(=S)N/N=C/c2ccc(OC)c(OC)c2)cc1	inactive	inactive		67.5 µM (active)			inactive	inactive	inactive	
COc1cccc(OC)c1C(=O)NC(=S)NNC(=O)[C@H]1C[C@@H]1c1ccccc1	inactive	inactive		inactive			inactive	inactive	inactive	
CC1CCc2c(sc3nc(SCC(=O)O)n(-c4ccccc4)c(=O)c23)C1 (stereo not drawn)	inactive	inactive	-2.98% [at 17.1 µM, percent relative to cAMP agonist control]	inactive	-13.5% [at 30.8 µM]	5.5% [at 30.8 µM]				

SMILES	Potency [1]	Potency [2]	activation [3]	Potency [4]	activity change, negative = inhibition [5]	activation [6]	Potency [3]	Potency [5]	Potency [6]	outcome [4]
COc1ccc2nc3oc(C(=O)Nc4cccc(C(F)(F)F)c4)cc3cc2c1	inactive	inactive		inactive			inactive	inactive	inactive	
O=C(NCc1ccc(F)cc1)C(c1cccnc1)N(C(=O)c1csnn1)c1ccccc1 (stereo not drawn)	inactive	inactive	-0.815% [at 17.1 µM, percent relative to cAMP agonist control]	inactive	-0.606% [at 30.8 µM]	5.08% [at 30.8 µM]				
Cc1ccc(S(=O)(=O)Nc2ccc3cc([N+](=O)[O-])ccc3c2[N+](=O)[O-])cc1	21.3 µM (active)	inactive		inactive			inactive	inactive	inactive	
Cn1cccc1/C=C1\CCC/C(=C\c2cccn2C)C1=O	75.7 µM (active)	inactive		75.7 µM (active)			inactive	inactive	39.8 µM (active)	
N#C/C(=C/c1ccc(O)c(O)c1)C(=O)NCc1ccc(Cl)cc1	12.6 µM (active)	inactive	6.16% [at 17.1 µM, percent relative to cAMP agonist control]	inactive	-1.17% [at 30.8 µM]	19.6% [at 30.8 µM]				
Cc1cccc(NC(=O)C2CCCN(S(=O)(=O)c3ccc4c(c3)oc(=O)n4C)C2)c1 (stereo not drawn)	inactive	inactive	3.99% [at 17.1 µM, percent relative to cAMP agonist control]	inactive	-11.5% [at 30.8 µM]	7.38% [at 30.8 µM]				
O=C(c1ccccc1)c1coc2ccc(O)c(Cl)c12	inactive	inactive	4.32% [at 17.1 µM, percent relative to cAMP agonist control]	inactive	-20.3% [at 30.8 µM]	44.7% [at 30.8 µM]				
COc1cccc(-c2nc(SCC(=O)Nc3nc(-c4ccccc4)c(C)s3)[nH]c(=O)c2C#N)c1	75.7 µM (active)	inactive		inactive			inactive	inactive	inactive	
O=C(CNC(=O)c1sc2ccccc2c1Cl)NCc1cccc(C(F)(F)F)c1	inactive	inactive		inactive			inactive	inactive	inactive	
CCc1nc2c(OCc3ccc(C(=O)N(C)C)cc3)cccn2c1N(C)C(=O)c1ccc(C)cc1	inactive	inactive	2.55% [at 17.1 µM, percent relative to cAMP agonist control]	inactive	-28.5% [at 30.8 µM]	21.1% [at 30.8 µM]				
CCc1nnc(NC(=O)c2ccc(-c3cccc(C(F)(F)F)c3)o2)s1	inactive	inactive	4.04% [at 17.1 µM, percent relative to cAMP agonist control]	inactive	7.54% [at 30.8 µM]	26.6% [at 30.8 µM]				
Cc1cc(C)cc(OCCSc2nc(-c3ccc(C(C)(C)C)cc3)nc3cc(=O)[nH]n23)c1	67.5 µM (active)	inactive					inactive	inactive	inactive	inactive [at 12.7 µM]
CCOc1cc2c3c(c1)C(C)=CC(C)(C)N3C(=O)C2=O	inactive	inactive	-1.35% [at 17.1 µM, percent relative to cAMP agonist control]	inactive	-14.8% [at 30.8 µM]	25% [at 30.8 µM]				
CC(=O)Nc1sc(/C(C#N)=C\c2cccc(Cl)c2)nc1-c1ccc(C)cc1	inactive	inactive	-17.2% [at 17.1 µM, percent relative to cAMP agonist control]	inactive	148% [at 30.8 µM]	23.7% [at 30.8 µM]				
CC(Oc1ccc(Br)cc1)C(=O)NCC(c1cccs1)N1CCOCC1 (stereo not drawn)	inactive	inactive		inactive			inactive	inactive	inactive	
CCOC(=O)c1sc2nc(NC(=O)COc3ccccc3)sc2c1C	inactive	inactive	1.9% [at 17.1 µM, percent relative to cAMP agonist control]	inactive	-6.87% [at 30.8 µM]	25% [at 30.8 µM]				
O=C1CCC([N+](=O)[O-])C(c2cccc3ccccc23)N1 (stereo not drawn)	inactive	inactive	0% [at 17.1 µM, percent relative to cAMP agonist control]	inactive	-21.9% [at 30.8 µM]	45.7% [at 30.8 µM]				
COc1ccccc1CCC(=O)Nc1cc(S(=O)(=O)N2CCCCC2)ccc1N1CCN(C)CC1	inactive	inactive		inactive			inactive	inactive	63.1 µM (active)	
Cc1cccc(C(=O)Nc2cc(S(=O)(=O)N3CCOCC3)ccc2N2CCCC2)c1	inactive	inactive		inactive			inactive	inactive	inactive	
